Results as given in PubChem BioAssay AID493049 (Broad Institute, 2011).
Entries with a potency or affinity are not part of this list. Activity calls are given as the source filed them.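 Rule for the calls: active = viability loss with half-max dose at or under ten times the top valid dose tested; inconclusive = flat 30 to 70% loss, or poor curve fit; inactive = flat within 30%, weak potency, or gain.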

assay: viability loss in HRASV12 DRD fibroblasts, dose response, cell-based, DRD BJ fibroblasts, dry powder (AID 493049); conditions: DRD engineered BJ fibroblasts (HRASV12) viability, Alamar Blue, 48 h; series mostly up to 45 µM

| Compound | outcome |
| --- | --- |
| CCC(=O)N(c1ccc(OC)c(Cl)c1)C(C(=O)NCCc1ccccc1)c1cccs1 (stereo unspecified) | inactive |
| COc1ccc(N(C(=O)[C@@H](C)Cl)C(C(=O)NCCc2ccccc2)c2cccs2)cc1Cl (stereo partly specified) | inactive |
| COc1ccc(N(C(=O)CO)C(C(=O)NCCc2ccccc2)c2cccs2)cc1Cl (stereo unspecified) | inactive |
| COCC(=O)N(c1ccc(OC)c(Cl)c1)C(C(=O)NCCc1ccccc1)c1cccs1 (stereo unspecified) | inactive |
| O=C(c1[nH]ncc1[N+](=O)[O-])N1CCN(C(c2ccccc2)c2ccccc2)CC1 | inactive |
| COc1ccc(N(C(=O)CSc2ncccn2)C(C(=O)NCCc2ccccc2)c2cccs2)cc1Cl (stereo unspecified) | inactive |
